Records with an inconclusive call do not appear. Active and inactive are the calls of the source. Rule for the calls: active = hit-call score of the fitted dose curve at least 0.9, where 1 is the maximum; inconclusive = response in the unintended direction; inactive = score below 0.9.
Molecular target: human SGK1 AGC Kinase, SGK1 (gene 6446) (UniProt O00141)
Experiment: ERF_FR_ENZ_hSGK1: Eurofins (ERF) Enzymatic Radiometric [Km ATP] KinaseProfiler LeadHunter Assay for human SGK1 AGC Kinase
Protocol: ERF_FR_ENZ_hSGK1 is a biochemical, single-readout assay that uses extracted gene-proteins in a cell-free assay. Measurements were taken 0.5 hour after chemical dosing in a 96-well plate. See SGK1 Human AGC Kinase Enzymatic LANCE Assay [Km ATP], Cerep.ERF_FR_ENZ_hSGK1 is an assay component calculated from the ERF_FR_ENZ_hSGK1 assay. It is designed to measure enzyme activity using a type of enzyme reporter as detected by fluorescence intensity with LANCE technology.Data from the assay component ERF_FR_ENZ_hSGK1 was analyzed at the assay endpoint, ERF_FR_ENZ_hSGK1, in the positive analysis fitting direction relative to DMSO as the negative control and baseline of activity. Using a type of enzyme reporter, loss-of-signal activity can be used to understand changes in enzymatic activity as they relate to gene SGK1. To generalize the intended target to other relatable targets, this assay endpoint is annotated to the kinase intended target family, where the subfamily is serine/threonine kinase.
SGK (h) is incubated with 8 mM MOPS pH 7.0, 0.2 mM EDTA, 30 uM […], 10 mM MgAcetate and [g- 33P]-ATP (specific activity and concentration as required). The reaction is initiated by the addition of the Mg/ATP mix. After incubation for 40 minutes at room temperature, the reaction is stopped by the addition of phosphoric acid to a concentration of 0.5%. […]

human SGK1 AGC Kinase, SGK1 (gene 6446), sequence (O00141 whole entry, looked up): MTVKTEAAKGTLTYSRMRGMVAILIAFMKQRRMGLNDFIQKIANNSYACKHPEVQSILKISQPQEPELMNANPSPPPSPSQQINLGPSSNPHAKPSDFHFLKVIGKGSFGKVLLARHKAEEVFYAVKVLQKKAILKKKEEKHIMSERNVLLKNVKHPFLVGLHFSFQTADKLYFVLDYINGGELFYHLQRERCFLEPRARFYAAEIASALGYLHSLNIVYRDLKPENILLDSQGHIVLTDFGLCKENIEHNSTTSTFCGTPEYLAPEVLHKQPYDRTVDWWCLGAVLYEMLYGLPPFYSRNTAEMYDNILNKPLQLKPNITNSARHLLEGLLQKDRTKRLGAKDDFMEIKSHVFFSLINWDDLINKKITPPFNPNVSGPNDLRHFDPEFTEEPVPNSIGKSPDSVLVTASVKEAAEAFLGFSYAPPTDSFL

| Compound | outcome |
| --- | --- |
| O=C(/C=C/c1ccc(O)cc1)CC(=O)/C=C/c1ccc(O)cc1 | inactive |
